# Measured values published in PubChem BioAssay (NCATS).
# Results filed as inconclusive are left out. A number with no mark means an inactive call. The source made the active and inactive calls. Unless noted, the call rests on the fitted dose curve; in most records, active means well fitted curve in the direction sought with a large enough effect; inconclusive means small, poorly fitted or top-dose-only effect, or another doubt; inactive means no such curve, though single readings can be large; an effect the other way counts as inactive or inconclusive.
# Experiments:
# [1] = biological target: ATP-dependent 6-phosphofructokinase (Trypanosoma brucei brucei) (UniProt O15648); assay: qHTS Assay to Find Inhibitors of T. brucei phosphofructokinase: hit validation (AID 492961);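 further: luminescence reports ADP formed as PFK phosphorylates fructose-6-phosphate with ATP; on the % scale 0 is the no-effect control and ±100 the full control effect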
# How it was run: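 ADP-Glo luminescence read-out of ADP formed by 1.25 nM PFK from 0.1 mM ATP and 0.5 mM F6P (TEA pH 8.0, 45 min, RT). Compounds titrated; activity normalized to no-enzyme and full-enzyme controls.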
# [2] = biological target: Ubiquitin carboxyl-terminal hydrolase 1 (Homo sapiens) (UniProt O94782); assay: Inhibitors of USP1/UAF1: Pilot qHTS (AID 504865);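 further: rhodamine fluorescence freed from ubiquitin-rhodamine substrate followed over time; top concentration of the series differs between compounds; on the % scale 0 is the no-effect control and ±100 the full control effect; nearly all actives have a fitted effect of over 35% in size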
# How it was run: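 1nM USP1/UAF1 + cpd, 15 min RT; start w/ Ub-Rho 150nM final; kinetic FL 480/540 nm, 6 reads q60 s. Buffer 50mM HEPES pH 7.8, 0.5mM EDTA, 1mM TCEP, 0.01% Tween-20, 0.1 mg/ml BSA.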
# [3] = biological target: Luciferin 4-monooxygenase (Photinus pyralis) (UniProt P08659); assay: Biochemical firefly luciferase enzyme assay for NPC (AID 624030);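 further: purified P. pyralis luciferase at 10 nM with luciferin and ATP substrate; 0% = DMSO and -100% = full luciferase inhibition by PTC124 control; nearly all actives have a fitted effect of over 70% in size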
# How it was run: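 Direct inhibition of firefly luciferase enzyme (10 nM final, 50 mM Tris Acetate) assessed by luminescence within 5 minutes. Percent activity scaled between DMSO and PTC124 positive control, with concentration-effect curves classified by fit quality and response.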
# [4] = S16 Schwann cell viability assay (CellTiter-Glo assay) (AID 624031);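 further: cellular ATP luminescence as a viability measure; plate controls were DMSO-treated cells for no effect and cell-free wells for full effect; nearly all actives have a fitted effect of over 70% in size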
# How it was run: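 Luminescent ATP read-out (CellTiter-Glo) after 24 h compound exposure of native S16 rat Schwann cells at 37 °C. Signals were normalized between cell-free wells and DMSO-treated cells, set as 0% activity.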
# [5] = S16 Schwann cell PMP22 intronic element beta-lactamase assay (AID 624044; calls by dose curve;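 further: 0% = DMSO and -100% = potassium clavulanate positive control; nearly all actives have a fitted effect of over 15% in size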)
# How it was run: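 Rat S16 Schwann cells with beta-Lac driven by a PMP22 intronic element, compound-treated 24 h at 37 °C. LiveBLAzer FRET B/G read: 460 nm normalized to potassium clavulanate vs DMSO; 535 nm FRET as viability; concentration-effect curves classified.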
# 3D7 = assay: qHTS profiling for inhibitors of Plasmodium falciparum proliferation (AID 504749); further: potency means the concentration at half of the fitted maximal effect; nearly all actives have a fitted effect of over 60% in size; conditions: P. falciparum in erythrocytes, SYBR Green DNA, 72 h; series mostly up to 28.7 µM
# How it was run: (§1)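 Three-day growth assay of blood-stage parasites in erythrocytes (0.3% parasitemia, 2.5% hematocrit) at 37 C, 5% CO2, quantified by SYBR Green DNA staining after overnight detergent lysis.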
# CP191 = assay: as above; conditions: P. falciparum in erythrocytes, SYBR Green DNA, 72 h; series mostly up to 28.7 µM
# How it was run: as §1
# CP237 = assay: as above; conditions: P. falciparum in erythrocytes, SYBR Green DNA, 72 h; series mostly up to 28.7 µM
# How it was run: as §1
# CP250 = assay: as above; conditions: P. falciparum in erythrocytes, SYBR Green DNA, 72 h; series mostly up to 28.7 µM
# How it was run: as §1
# CP252 = assay: as above; conditions: P. falciparum in erythrocytes, SYBR Green DNA, 72 h; series mostly up to 28.7 µM
# How it was run: as §1
# Dd2 = assay: as above; conditions: P. falciparum in erythrocytes, SYBR Green DNA, 72 h; series mostly up to 28.7 µM
# How it was run: as §1
# FAB9 = assay: as above; conditions: P. falciparum in erythrocytes, SYBR Green DNA, 72 h; series mostly up to 28.7 µM
# How it was run: as §1
# HB3 = assay: as above; conditions: P. falciparum in erythrocytes, SYBR Green DNA, 72 h; series mostly up to 28.7 µM
# How it was run: as §1
# PC49 = assay: as above; conditions: P. falciparum in erythrocytes, SYBR Green DNA, 72 h; series mostly up to 28.7 µM
# How it was run: as §1
# [6] = biological target: Cytochrome P450 2C19 (Homo sapiens) (UniProt P33261); assay: qHTS Assay for Inhibitors and Substrates of Cytochrome P450 2C19 (AID 899); further: nearly all actives have a fitted effect of over 60% in size; further: potency means the concentration at half of the fitted maximal effect
# How it was run: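 Luminescence readout of luciferin formed from 10uM Luciferin-H EGE (KM level) by 5 nM CYP2C19 in 50mM KPO4. 60 min NADPH-driven reaction at 37C after 10 min compound preincubation; data scaled to 57uM ketoconazole inhibition.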
# [7] = qHTS Assay for Identification of Small Molecule Agonists for Hypoxia Response Element Signaling Pathway (AID 914; active means well fitted activation curve with a large enough effect in the signal ratio, with a control signal flat, not every such curve was filed as active; the % refers to the signal ratio; further: % of control where 0% means no effect); conditions: ME-180 (cervical carcinoma) HRE-bla reporter, beta-lactamase ratio, CoCl2, 17 h; stronger effect = higher value
# How it was run: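 Read-out: CCF4 FRET ratio of 460nm to 530nm emission (excitation 405nm) after 2.5 hours at room temperature, taken from HRE-bla ME-180 cells that had been exposed to compound and EC50 CoCl2 for 17 hours.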
# [8] = biological target: Cytochrome P450 2C9 (Homo sapiens) (UniProt P11712); assay: qHTS Assay for Inhibitors and Substrates of Cytochrome P450 2C9 (AID 883); further: potency means the concentration at half of the fitted maximal effect; nearly all actives have a fitted effect of over 60% in size
# How it was run: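 Luminescent read-out of deoxyluciferin hydroxylation, normalized to 57uM sulphaphenazole (AC100). Reaction: 10nM enzyme, 100uM Luciferin-H (equal to KM), 25mM KPO4, 10 min compound preincubation, then 60 min with NADPH regeneration, both at 37C.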
# [9] = biological target: Cytochrome P450 3A4 (Homo sapiens) (UniProt P08684); assay: qHTS Assay for Inhibitors and Substrates of Cytochrome P450 3A4 (AID 884); further: potency means the concentration at half of the fitted maximal effect; nearly all actives have a fitted effect of over 50% in size
# How it was run: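 20 nM human CYP3A4 with 25 uM Luciferin-PPXE (at KM) in 200 mM KPO4, preincubated 10 min with compound; NADPH regeneration started a 60 min RT reaction. Luciferin detected by luminescence, normalized to 57 uM ketoconazole as full inhibition.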
# [10] = qHTS Assay for Identification of Small Molecule Antagonists for NFkB Signaling Pathway (AID 895; active means well fitted inhibition curve with a large enough effect in the signal ratio, with a control signal flat, not every such curve was filed as active; the % refers to the signal ratio; further: on the % scale 0 is the no-effect control and ±100 the full control effect)
# How it was run: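 Beta-lactamase reporter read-out (460 and 530 nm emission ratio, 405 nm excitation, 2 hrs substrate loading RT) after 5 hr stimulation with 10 pM TNF alpha in compound-treated NFkB-bla ME-180 cells in low-serum medium.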
# [11] = biological target: Muscarinic acetylcholine receptor M1 (Rattus norvegicus) (UniProt P08482); assay: qHTS Assay for Antagonists of Acetylcholine Muscarinic M1 Receptor: Kinetic Measurement of Intracellular Calcium Response (AID 943); further: nearly all actives have a fitted effect of over 75% in size; further: potency means the concentration at half of the fitted maximal effect
# How it was run: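 Intracellular calcium flux, recorded with Fluo-4 in a kinetic plate reader, served as signal; the response to carbachol at EC80 (100 nM final) was taken as maximal over minimal fluorescence after a 10 min compound pre-incubation in rat M1-CHO cells.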
# Chain of Muscarinic acetylcholine receptor M1 (Rattus norvegicus) (P08482 whole entry, looked up): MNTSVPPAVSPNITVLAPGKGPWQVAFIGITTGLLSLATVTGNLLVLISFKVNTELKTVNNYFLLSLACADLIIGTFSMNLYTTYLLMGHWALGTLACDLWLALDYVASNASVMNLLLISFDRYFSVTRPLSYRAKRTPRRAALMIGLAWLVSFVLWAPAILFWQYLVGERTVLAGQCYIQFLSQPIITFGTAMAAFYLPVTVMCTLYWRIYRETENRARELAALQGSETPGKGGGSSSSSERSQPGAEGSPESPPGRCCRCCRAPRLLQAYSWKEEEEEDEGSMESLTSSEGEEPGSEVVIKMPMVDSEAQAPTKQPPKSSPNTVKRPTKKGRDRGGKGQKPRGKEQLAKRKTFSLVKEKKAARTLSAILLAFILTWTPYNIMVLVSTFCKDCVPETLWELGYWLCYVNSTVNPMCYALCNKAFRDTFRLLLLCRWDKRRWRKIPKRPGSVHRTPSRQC
# Chain of Cytochrome P450 2C9 (Homo sapiens) (P11712 whole entry, looked up): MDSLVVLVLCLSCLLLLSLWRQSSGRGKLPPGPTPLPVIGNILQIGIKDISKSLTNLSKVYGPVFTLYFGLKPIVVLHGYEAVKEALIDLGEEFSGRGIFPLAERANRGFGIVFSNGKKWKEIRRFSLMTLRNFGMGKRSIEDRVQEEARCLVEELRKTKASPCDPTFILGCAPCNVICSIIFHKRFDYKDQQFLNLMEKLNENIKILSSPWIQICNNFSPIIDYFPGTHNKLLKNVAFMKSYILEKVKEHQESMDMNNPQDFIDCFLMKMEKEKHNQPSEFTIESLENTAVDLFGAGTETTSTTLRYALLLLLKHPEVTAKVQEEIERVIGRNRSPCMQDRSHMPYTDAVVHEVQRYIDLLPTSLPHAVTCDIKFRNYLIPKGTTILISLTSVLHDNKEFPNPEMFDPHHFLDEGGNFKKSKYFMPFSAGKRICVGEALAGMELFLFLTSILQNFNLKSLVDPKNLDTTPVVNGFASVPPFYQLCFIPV
# Chain of Cytochrome P450 2C19 (Homo sapiens) (P33261 whole entry, looked up): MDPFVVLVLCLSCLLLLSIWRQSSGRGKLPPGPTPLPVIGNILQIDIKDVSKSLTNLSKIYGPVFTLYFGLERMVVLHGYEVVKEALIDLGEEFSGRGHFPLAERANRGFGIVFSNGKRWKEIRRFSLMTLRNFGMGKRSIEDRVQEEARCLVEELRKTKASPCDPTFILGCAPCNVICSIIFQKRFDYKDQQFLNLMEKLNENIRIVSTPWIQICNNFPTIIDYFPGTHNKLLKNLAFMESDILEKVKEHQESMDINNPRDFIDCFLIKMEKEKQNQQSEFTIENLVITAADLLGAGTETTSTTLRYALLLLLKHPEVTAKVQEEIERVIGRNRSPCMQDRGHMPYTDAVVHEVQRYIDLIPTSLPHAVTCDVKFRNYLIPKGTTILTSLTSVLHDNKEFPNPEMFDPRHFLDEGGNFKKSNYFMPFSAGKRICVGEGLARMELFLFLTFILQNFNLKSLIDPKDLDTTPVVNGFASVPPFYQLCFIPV
# Chain of Ubiquitin carboxyl-terminal hydrolase 1 (Homo sapiens) (O94782 whole entry, looked up): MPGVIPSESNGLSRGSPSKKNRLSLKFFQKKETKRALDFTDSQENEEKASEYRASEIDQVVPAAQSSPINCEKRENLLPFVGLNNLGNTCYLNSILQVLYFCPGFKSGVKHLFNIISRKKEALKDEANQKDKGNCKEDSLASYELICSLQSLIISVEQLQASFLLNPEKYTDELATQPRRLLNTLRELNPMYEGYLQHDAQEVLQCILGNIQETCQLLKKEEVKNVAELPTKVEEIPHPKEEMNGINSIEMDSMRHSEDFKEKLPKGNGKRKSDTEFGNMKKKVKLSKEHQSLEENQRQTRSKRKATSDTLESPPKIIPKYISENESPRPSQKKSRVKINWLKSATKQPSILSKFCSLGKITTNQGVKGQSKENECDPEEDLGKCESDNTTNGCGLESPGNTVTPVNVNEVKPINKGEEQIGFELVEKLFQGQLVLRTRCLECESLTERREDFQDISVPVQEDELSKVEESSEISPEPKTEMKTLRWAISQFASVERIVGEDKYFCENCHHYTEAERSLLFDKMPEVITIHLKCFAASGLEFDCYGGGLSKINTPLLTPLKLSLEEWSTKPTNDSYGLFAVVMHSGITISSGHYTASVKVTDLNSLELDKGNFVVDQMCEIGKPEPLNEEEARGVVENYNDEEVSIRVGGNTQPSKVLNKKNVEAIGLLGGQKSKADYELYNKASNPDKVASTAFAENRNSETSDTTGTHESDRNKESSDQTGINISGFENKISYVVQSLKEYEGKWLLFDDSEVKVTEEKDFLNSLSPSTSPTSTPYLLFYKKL
# Chain of Luciferin 4-monooxygenase (Photinus pyralis) (P08659 whole entry, looked up): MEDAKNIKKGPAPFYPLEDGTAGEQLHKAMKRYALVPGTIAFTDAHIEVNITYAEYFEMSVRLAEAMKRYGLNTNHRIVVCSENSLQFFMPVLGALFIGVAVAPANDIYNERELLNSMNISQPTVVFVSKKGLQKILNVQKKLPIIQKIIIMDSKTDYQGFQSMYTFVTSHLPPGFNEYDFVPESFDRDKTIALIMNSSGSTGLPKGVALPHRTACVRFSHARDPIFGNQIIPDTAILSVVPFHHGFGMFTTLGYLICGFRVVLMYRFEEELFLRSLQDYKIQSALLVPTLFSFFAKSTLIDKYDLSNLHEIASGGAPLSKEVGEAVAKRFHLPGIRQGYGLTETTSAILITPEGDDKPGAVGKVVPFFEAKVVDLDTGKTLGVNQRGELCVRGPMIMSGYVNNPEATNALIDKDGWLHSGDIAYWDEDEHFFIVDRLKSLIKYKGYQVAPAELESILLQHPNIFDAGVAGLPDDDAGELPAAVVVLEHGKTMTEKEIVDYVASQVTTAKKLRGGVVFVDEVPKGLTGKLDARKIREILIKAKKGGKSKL
# Chain of Cytochrome P450 3A4 (Homo sapiens) (P08684 whole entry, looked up): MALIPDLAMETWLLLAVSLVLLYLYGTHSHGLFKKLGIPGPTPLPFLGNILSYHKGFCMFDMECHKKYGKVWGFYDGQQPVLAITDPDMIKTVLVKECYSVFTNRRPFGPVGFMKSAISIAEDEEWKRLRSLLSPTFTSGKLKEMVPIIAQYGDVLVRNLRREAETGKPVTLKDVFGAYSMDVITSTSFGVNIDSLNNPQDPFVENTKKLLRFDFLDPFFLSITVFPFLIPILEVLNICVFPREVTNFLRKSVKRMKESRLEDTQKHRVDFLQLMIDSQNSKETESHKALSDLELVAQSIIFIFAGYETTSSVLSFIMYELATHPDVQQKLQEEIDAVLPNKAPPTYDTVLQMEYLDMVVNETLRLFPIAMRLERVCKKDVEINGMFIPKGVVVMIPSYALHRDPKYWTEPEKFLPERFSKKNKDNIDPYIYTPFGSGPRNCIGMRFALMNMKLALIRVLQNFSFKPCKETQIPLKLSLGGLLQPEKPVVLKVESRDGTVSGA
# Chain of ATP-dependent 6-phosphofructokinase (Trypanosoma brucei brucei) (O15648 whole entry, looked up): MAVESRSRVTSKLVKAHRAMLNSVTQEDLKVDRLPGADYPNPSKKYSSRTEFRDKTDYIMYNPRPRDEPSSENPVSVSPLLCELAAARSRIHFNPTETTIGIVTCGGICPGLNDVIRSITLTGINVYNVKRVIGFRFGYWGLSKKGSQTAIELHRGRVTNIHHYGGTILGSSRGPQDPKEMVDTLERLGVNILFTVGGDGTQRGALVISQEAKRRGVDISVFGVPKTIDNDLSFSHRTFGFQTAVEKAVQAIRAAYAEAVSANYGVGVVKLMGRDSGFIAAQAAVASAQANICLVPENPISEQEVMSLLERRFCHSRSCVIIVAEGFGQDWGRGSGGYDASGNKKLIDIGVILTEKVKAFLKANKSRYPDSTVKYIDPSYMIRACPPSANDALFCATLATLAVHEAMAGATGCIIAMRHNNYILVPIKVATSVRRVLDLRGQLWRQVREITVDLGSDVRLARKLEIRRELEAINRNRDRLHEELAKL
compound,measurement,setting,value
C=C[C@@H]1CN2CC[C@H]1C[C@H]2[C@H](O)c1ccnc2ccccc12,outcome,[1],inactive
same,Potency,[2],inactive
same,outcome,[3],inactive
same,outcome,[4],inactive
same,outcome,[5],inactive
same,Potency,3D7,158 nM (active)
same,Potency,CP191,501 nM (active)
same,Potency,CP237,1120 nM (active)
same,Potency,CP250,1580 nM (active)
same,Potency,CP252,1120 nM (active)
same,Potency,Dd2,891 nM (active)
same,Potency,FAB9,112 nM (active)
same,Potency,HB3,224 nM (active)
same,Potency,PC49,891 nM (active)
Oc1ccc(CCNCc2cc3c(cc2Br)OCO3)cc1,Potency,[6],5010 nM (active)
same,activation,[7],-17.8%
CC(C)CNCCc1ccccn1,Potency,[6],inactive
same,activation,[7],5.07%
CSC([N-]/N=C/c1cccc(C)n1)=[S]=[Cu].CS[C@H]([S-])[N-]/N=C/c1cccc(C)n1,Potency,[8],251 nM (active)
same,Potency,[9],3980 nM (active)
same,Potency,[6],199 nM (active)
O=C(O)CN1CCN(CC(=O)O)CC(=O)[O][Hg][O]C(=O)C1,Potency,[8],1260 nM (active)
same,Potency,[6],794 nM (active)
COc1ccc(C[C@@H]2NC[C@H](O)[C@@H]2OC(C)=O)cc1,Potency,[2],inactive
N[C@H](Cn1ccc(=O)[nH]c1=O)C(=O)O,Potency,[10],inactive
same,activation,[7],10.5%
same,Potency,[11],inactive
CC(C)N[C@@H](C)Cc1ccc(I)cc1,Potency,[11],8910 nM (active)
C=CCN1CC[C@]23c4c5ccc(O)c4O[C@@H]2/C(=N/NC(=O)c2ccccc2)CC[C@@]3(O)[C@H]1C5,Potency,[11],inactive
C[C@@H](O)CN(CCN(C[C@@H](C)O)C[C@@H](C)O)C[C@@H](C)O.O=[N+]([O-])O.[Cu],Potency,[8],794 nM (active)
same,Potency,[6],398 nM (active)
CC(=O)[C@@H]1CC[C@H]2[C@H]3CC[C@H]4C[C@@H](O)CC[C@]4(C)[C@@H]3CC[C@]12C,Potency,[8],2000 nM (active)
C[N+]1(C)C2CC(OC(=O)C(CO)c3ccccc3)CC1[C@@H]1O[C@H]21 (stereo not given in full),Potency,[10],inactive
CCCN1CC[C@@H]2c3cc(O)ccc3CC[C@H]21,Potency,[10],inactive
same,Potency,[11],14100 nM (active)
CC(=O)OCC1=C(C(=O)[O-])N2C(=O)[C@@H](NC(=O)CCC[C@@H](N)C(=O)[O-])[C@@H]2SC1.[Zn+2],Potency,[10],inactive
same,Potency,[11],inactive
O=[As](O)(O)c1ccc2nc3cc([As](=O)(O)O)ccc3nc2c1,Potency,[6],inactive
CC(C)[C@@]1(NC(=O)[C@H]2C[C@H]3c4cccc5[nH]cc(c45)C[C@@H]3N(C)C2)O[C@]2(O)[C@H]3CCCN3C(=O)[C@H](Cc3ccccc3)N2C1=O,Potency,[8],2510 nM (active)
same,Potency,[6],6310 nM (active)
